Vaccinia Venus: inhibitors of vaccinia virus (Venus reporter). Vaccinia virus Venus reporter expression, fluorescence. Potency, µM (highest dose often 36.5 µM), for the others: at the top dose activity change, negative = inhibition, actives largely listed as inhibitors. actives 0.46% (n = 330,000); calls by dose curve; tested in A549 cells; note: nearly all actives have a fitted effect of over 30% in size
VACV mCherry inh: vaccinia inhibition (mCherry reporter) | actives 0.63% (n = 310,000) | Vaccinia virus mCherry reporter infection, fluorescence | AID 720579 | Potency, µM (titrated, usually from 36.5 µM), inactives show at the highest dose activity change, negative = inhibition, usual class: inhibitors; calls by dose curve; tested in A549 cells; note: nearly all actives have a fitted effect of over 35% in size
HCV inhibitor: inhibitors of hepatitis C virus infection. Huh7.5.1 HCVcc-Cre infection, luciferase reporter, 44 h. actives 3.4% (n = 340,000). Potency, µM (top dose mostly 41.8 µM), for inactives: at the highest dose activity change, negative = inhibition, usual class: inhibitors; active = well fitted inhibition curve with a large enough effect; inconclusive = small, poorly fitted or top-dose-only effect, or another doubt; inactive = no such curve, though single readings can be large or run the other way
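A cell-based infection assay in which seeded cells (1,000 per well) receive test compound after 4 h, are inoculated with HCVcc-Cre at approximately 0.5 moi, and are incubated 44 h before luminescence detection.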
Starred values were filed as active, the others as inactive. The list is not random: actives were taken first. Their share in the collection is about 3.3%. % is set by controls: 0 for no effect and ±100 for the full control effect; potency is the fitted concentration of half-maximal effect.

For N=c1n(CCO)c2ccccc2n1CCOc1ccc(Cl)cc1Cl the results were Vaccinia Venus 11µM*, VACV mCherry inh inconclusive and HCV inhibitor inconclusive.
Screening O=c1c2ccccc2nc(N/N=C/c2ccc(O)cc2)n1O returned Vaccinia Venus -9% and HCV inhibitor -4%.
`CCn1c2ccccc2c2c3ncc4cccn4c3ccc21` gave Vaccinia Venus -11%, VACV mCherry inh -29% and HCV inhibitor 11µM*.
`Cc1cc(C)cc(NC(=O)CC(C)n2nc(C)cc2C)c1` (stereo not drawn) gave Vaccinia Venus -5% and VACV mCherry inh -10%.
Screening CCN(CC)c1ccc(/C=C/c2ccc3ccccc3n2)cc1 returned Vaccinia Venus inactive and VACV mCherry inh inactive.
`Cc1nnc(NC(=O)c2ccc(F)c(S(=O)(=O)N3CCOCC3)c2)s1` gave Vaccinia Venus -6%, VACV mCherry inh -17% and HCV inhibitor 21%.
Screening Cc1nn(C(C)C(=O)N2CCN(c3ccccn3)CC2)c(=O)c2cc3occc3n12 (stereo not drawn) returned Vaccinia Venus -3%, VACV mCherry inh -17% and HCV inhibitor 9%.
`C/C=C/C(=O)OCC(=O)Nc1ccc(OC)c(OC)c1` gave Vaccinia Venus inconclusive, VACV mCherry inh inconclusive and HCV inhibitor 2%.
Screening COc1cc2c(cc1OC)CN(c1nc(CN3CCCCC3)nc3sc4c(c13)CCCC4)CC2 returned Vaccinia Venus -4%, VACV mCherry inh -7% and HCV inhibitor 22µM*.
CC(C)Cn1c(N)c(C(=O)COC(=O)c2c(F)cccc2F)c(=O)n(C)c1=O was read as HCV inhibitor -30%.
For CC(=O)Nc1ccccc1-c1nc(CNC(=O)c2ccc(-c3ccccc3F)cc2)c(C)o1 the results were Vaccinia Venus -22% and VACV mCherry inh -24%.
O=C(C[n+]1csc2ccccc21)c1cccc([N+](=O)[O-])c1 was read as Vaccinia Venus -8% and VACV mCherry inh -13%.
Cc1ccc(C)c(C(=O)COC(=O)CN2C(=O)C3C4CCC(C4)C3C2=O)c1 (stereo not drawn) was read as Vaccinia Venus -13%, VACV mCherry inh 4% and HCV inhibitor 12%.
Screening OCCCNc1nc(-c2ccc(Cl)cc2)nc2ccccc12 returned HCV inhibitor 13µM*.
`Cc1nc2ccccc2c(=O)n1NC(=O)COc1ccccc1` gave Vaccinia Venus -5%, VACV mCherry inh -13% and HCV inhibitor 18%.
Cc1ccc(S(=O)(=O)Nc2ncnc3sc(C)c(C)c23)cc1 was read as Vaccinia Venus -9%, VACV mCherry inh -15% and HCV inhibitor -16%.
Screening CCC1CN(CC(=O)NC(C)CO)Cc2cc(OC)ccc2O1 (stereo not drawn) returned Vaccinia Venus -5% and VACV mCherry inh -16%.
CCOc1ccc(NS(=O)(=O)c2ccc3[nH]cc(C(=O)N(C)C4CCCCC4)c(=O)c3c2)cc1 was read as Vaccinia Venus 4% and VACV mCherry inh -5%.
Cc1ccc(S(=O)(=O)Nc2ccc3c(c2)nc2n3CCN(Cc3ccccc3)C2)cc1 was read as HCV inhibitor 16µM*.
Cn1cc(CN2CCCCC2CO)c(-c2ccc(Oc3ccccc3)cc2)n1 (stereo not drawn) was read as Vaccinia Venus -7%, VACV mCherry inh -14% and HCV inhibitor -26%.
For CCN(Cc1ccncc1)Cc1nc(Cc2ccccc2Cl)no1 the results were HCV inhibitor 11µM*.
COc1cc(OC)cc(C(=O)Nc2ccc(Nc3ccccc3)cc2)c1 was read as HCV inhibitor 8.9µM*.
`C[C@@H]1CN([C@H](C)CO)C(=O)c2cc(Br)cnc2O[C@@H]1CN(C)C(=O)Cc1ccccc1` gave Vaccinia Venus -7% and VACV mCherry inh inactive.
For Cc1ccc2c(c1)nnn2C1CCN(S(=O)(=O)c2ccc(C(=O)N3C(C)CCCC3C)cc2)CC1 (stereo not drawn) the results were Vaccinia Venus -28%, VACV mCherry inh -22% and HCV inhibitor 6.3µM*.
O=C(CCn1cncn1)NCC1Cc2cc(-c3ccsc3)cc(Cl)c2O1 (stereo not drawn) was read as Vaccinia Venus -13% and VACV mCherry inh -3%.
Screening COc1ccc(C)cc1NC(=O)c1nn(-c2ccccc2)cc1OC returned Vaccinia Venus inconclusive, VACV mCherry inh inconclusive and HCV inhibitor 7.1µM*.
Cc1ccc(SCC(=O)N(C)CC(=O)Nc2cccc(F)c2)c(C)c1 was read as Vaccinia Venus -24%, VACV mCherry inh -27% and HCV inhibitor 9%.
C=CCn1c(C)cc(C(=O)CSc2ccc(NC(C)=O)cc2)c1C was read as Vaccinia Venus -10%, VACV mCherry inh -17% and HCV inhibitor -6%.
For C/C(=N\NC(=O)CCCNc1ccccc1)c1ccncc1 the results were Vaccinia Venus -7%, VACV mCherry inh -2% and HCV inhibitor 15%.
CN(Cc1cnccn1)Cc1nc(Cc2ccccc2Cl)no1 was read as Vaccinia Venus -17%, VACV mCherry inh inactive and HCV inhibitor 7%.
Screening C=Cc1ccc(CSc2nc(-c3ccc(C)cc3)nc3c2Cc2c(CO)cnc(C)c2O3)cc1 returned Vaccinia Venus -18% and VACV mCherry inh -15%.
For CC(Nc1nc(-c2ccccc2O)nc2ccccc12)c1ccccc1 (stereo not drawn) the results were Vaccinia Venus -28%, VACV mCherry inh -1% and HCV inhibitor inconclusive.
For Cc1ccc(-n2cc(C(=O)OCc3ccc(F)c(F)c3)c3ccccc3c2=O)cc1 the results were Vaccinia Venus inconclusive and VACV mCherry inh inactive.
Screening CCOc1ccc2nc(N/C(N)=N/C(=S)Nc3ccc(C)c(C)c3)nc(C)c2c1 returned Vaccinia Venus -9%, VACV mCherry inh -23% and HCV inhibitor -19%.
`CCOc1ccc(OCC)c(NC(=O)CSc2nc3c(c(=O)n(C)c(=O)n3C)n2CC)c1` gave Vaccinia Venus -11%, VACV mCherry inh -6% and HCV inhibitor inconclusive.
`O=C1CN(C(=O)N[C@@H](Cc2ccccc2)C(=O)N[C@H](Cc2ccccc2)C(=O)O)c2ccccc2N1` gave Vaccinia Venus -6%, VACV mCherry inh -3% and HCV inhibitor 0.56µM*.
`N/C(=N/OC(=O)c1cccc([N+](=O)[O-])c1)c1cccc([N+](=O)[O-])c1` gave Vaccinia Venus 1%, VACV mCherry inh inactive and HCV inhibitor inconclusive.
N#Cc1cc(-c2ccccc2)nc(Oc2ccccc2)n1 was read as HCV inhibitor 10µM*.
Screening COc1ccc(-c2n[nH]c(=S)n2-c2ccccc2C)cc1 returned Vaccinia Venus 2%, VACV mCherry inh -7% and HCV inhibitor -4%.
For C#Cc1ccc([C@H]2C=C(C(=O)Nc3ccccc3)O[C@@H](OCc3ccc(CO)cc3)C2)cc1 the results were Vaccinia Venus -16%, VACV mCherry inh inactive and HCV inhibitor -9%.
Cc1ccc(Nc2c(-c3ccc(N4CCOCC4)cc3)nc3c(C)cccn23)cc1 was read as Vaccinia Venus -22% and VACV mCherry inh -14%.
`Cc1ccc(NS(=O)(=O)c2ccc3c(c2)NC(=O)CCS3)cc1C` gave Vaccinia Venus 0.89µM*, VACV mCherry inh inconclusive and HCV inhibitor -9%.
